In PubChem BioAssay AID504332 (National Center for Advancing Translational Sciences (NCATS), 2011):
Screen size: about 350,000 compounds; about 31,000 (8.9%) were called active. Where a call stands in place of a potency, no number is given. Inconclusive results (about 15%) are left out. This is one part of a sample in which actives are shown more often than they occur. Calls follow the shape of the dose curve; as a rule, active = well fitted inhibition curve with a large enough effect; inconclusive = small, poorly fitted or top-dose-only effect; inactive = no such curve, though single readings can be large or run the other way.

The compounds below were run against Histone-lysine N-methyltransferase EHMT2 (Homo sapiens) (UniProt Q96KQ7) (assay: qHTS Assay for Inhibitors of Histone Lysine Methyltransferase G9a). Settings: G9a H3K9 monomethylation, AlphaScreen, 2 h; series mostly up to 59 µM.
Excerpt: Methylated lysines, on the N-terminal tails of histone proteins serve as epigenetic markers to recruit factors that can then modify local chromatin structure to lead to functional consequences. G9a and other members of the SUV39 family of the SET domain-containing superfamily of histone lysine methyltransferases (HMT) have been identified to specifically methylate Lys9 of histone H3 (H3K9). G9a catalyzes the mono- and di-methylation of H3K9 in mammalian euchromatic regions, where the resulting H3K9me2 is indicative of transcriptional repression. […] The inhibition of G9a will result in transcriptional activation and work synergistically with DNA methyltransferase and histone deacetylase inhibitors, to kill cancer cells. This qHTS assay for identification of G9a inhibitors is a chemiluminescence based AlphaScreen (PerkinElmer). Methylation of biotinylated-histone peptide is measured through specific antibody-based detection, in conjunction with streptavidin-coated donor and anti-IgG antibody-coated acceptor beads. The method is particularly well suited for detection of inhibitors acting by the desired histone peptide competitive mechanism and is applicable to testing other HMTs. Although AlphaScreen has significant advantages with its utility in a variety of epigenetic target assays, the primary screening data provided in this deposition should be used with caution due to the prevalence of screening artifacts. An AlphaScreen counterscreen is highly recommended to be run against any putative actives to eliminate non specific artifacts. Alternatively, one can use other AlphaScreen assays in PubChem to filter out promiscuous hits. Quinn et al. A chemiluminescence-based method for identification of histone lysine methyltransferase inhibitors. Mol Biosyst 6(5): 782-8. 2010. PMID: 20567762 [2] Baell,Holloway. New substructure filters for removal of pan assay interference compounds (PAINS) from screening libraries and for their exclusion in bioassays. J Med Chem. 53(7):2719-40. 2010. PMID: 20131845 NIH Molecular Libraries Probe Production Network [MLPCN] NIH Chemical Genomics Center [NCGC] Structural Genomics Consortium (SGC) NIH Grant: 5U54 MH084681-02
To each well of a 1,536w plate, 2ul of HMT enzyme (final 20nM) were added, using a nanoliter dispenser. The G9a- and GLP-inhibitor BIX-01294 (CID: 25150857) are used as an intraplate control, with a 16-point titration in duplicate. A Kalypsys pin-tool transferred 23nl of library compound solution in DMSO to each well. Following a 15 min incubation of enzyme with compounds at room temperature, 1ul mixture of b-H3K9 peptide substrate (final 500nM) and SAM cofactor (final 20uM) were added. Reactions were allowed to proceed at room temperature for 2 hours. Methylated b-H3K9 peptide product was detected with 0.5 ug/mL rabbit polyclonal anti-monomethyl histone H3K9 antibody (Abcam Inc., Cambridge, MA) and 20 ug/mL each streptavidin-coated donor and anti-rabbit IgG acceptor AlphaScreen beads. Antibody and beads were added in a 1ul dispense, for a final volume of 4ul, and plates were incubated, protected from the light, for 10 min at room temperature. Microplates were then read on an EnVision multilabel plate reader using the 1,536 plate HTS AlphaScreen aperture (excitation time 80 ms, measurement time 240 ms).
Also: nearly all actives have a fitted effect of over 75% in size.
Potency is read from the fitted curve at half-maximal effect.

Histone-lysine N-methyltransferase EHMT2 (Homo sapiens), sequence (Q96KQ7 913-1193 limits assumed): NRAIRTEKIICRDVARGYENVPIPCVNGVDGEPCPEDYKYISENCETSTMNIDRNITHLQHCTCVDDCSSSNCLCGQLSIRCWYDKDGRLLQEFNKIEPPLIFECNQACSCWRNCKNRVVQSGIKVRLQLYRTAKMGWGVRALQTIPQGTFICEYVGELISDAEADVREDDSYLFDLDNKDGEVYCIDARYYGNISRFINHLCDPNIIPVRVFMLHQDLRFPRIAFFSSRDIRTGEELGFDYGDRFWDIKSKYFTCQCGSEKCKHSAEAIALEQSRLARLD

**Q.** `Cc1ccc(NS(=O)(=O)c2ccc(C(=O)NCCCN3CCOCC3)cc2)cc1` was tested. Which activity, negative = inhibition did it give?
**A.** Its activity, negative = inhibition is -22.7% [at 102 µM] (inactive).

**Q.** With `Cc1nn(Cc2ccccc2)c(C)c1C(=O)NCCN1C(=O)S/C(=C\c2ccc(F)cc2)C1=O` as the compound, how does the Potency read?
**A.** The Potency was “inactive”.

**Q.** `O=C(CSc1nc(=O)n2ccccc2n1)Nc1ccc2c(c1)OCCO2` was tested. Which Potency did it give?
**A.** The Potency was “inactive”.

**Q.** For `COc1ccc(CN2CCN(Cc3cn(C)nc3-c3ccccc3)CC2CCO)c(C)c1C` (centres undefined), which Potency is on record?
**A.** The Potency was “inactive”.

**Q.** `O=C(Nc1ccc(Cl)cc1)Nc1ccc(C(=O)N2CCOCC2)cc1` was tested. Which activity, negative = inhibition did it give?
**A.** Its activity, negative = inhibition is 9.93% [at 102 µM] (inactive).

**Q.** For `OCCN1CCN(c2nnc(-c3ccccc3)c3ccccc23)CC1`, which Potency is on record?
**A.** The Potency was “inactive”.

**Q.** How did the Potency turn out when `O=C(Cc1ccccc1)Nc1ccc(C(=O)Nc2ccccc2C(=O)O)cc1` was run?
**A.** The Potency was “inactive”.

**Q.** `Cc1ccc(CN2CCC(CNC(=O)c3cnn(-c4ccccc4Cl)c3C3CCN(C(=O)OC(C)(C)C)CC3)CC2)cc1` was tested. Which Potency did it give?
**A.** The Potency was “inactive”.

**Q.** With `COC(=O)c1c(C)oc2ccc(N(C(=O)Oc3ccccc3)S(=O)(=O)c3ccccc3)cc12` as the compound, how does the Potency read?
**A.** The Potency was “inactive”.

**Q.** With `CCCCn1c(N)c(N(CCC(C)C)C(=O)COC(=O)c2cccnc2OCC)c(=O)[nH]c1=O` as the compound, how does the Potency read?
**A.** The Potency was “inactive”.

**Q.** How did the Potency turn out when `CCC(NC(=O)C1CCCC1)c1ccc(C)cc1` (centres undefined) was run?
**A.** Its Potency is “inactive”.

**Q.** How did the Potency turn out when `CCC(=O)c1ccc(OCC(O)CN2CC(C)OC(C)C2)cc1` (centres undefined) was run?
**A.** Its Potency is 14.1 µM (active).

**Q.** `CCc1nc(Nc2ccc3nccnc3c2)c2oc3ccccc3c2n1` was tested. Which Potency did it give?
**A.** The Potency was “inactive”.

**Q.** For `CC(C)(C)C1CCc2c(sc(NC(=O)c3ccccc3F)c2C(=O)N2CCCCC2)C1` (centres undefined), which Potency is on record?
**A.** Its Potency is “inactive”.

**Q.** For `Cc1ccc(CN(C(=O)c2ccccc2[N+](=O)[O-])c2ccccn2)cc1`, which Potency is on record?
**A.** Its Potency is “inactive”.

**Q.** How did the Potency turn out when `O=C(Nc1ccc2nc(SCC(=O)N3CCCc4ccccc43)sc2c1)c1ccc(F)cc1` was run?
**A.** Its Potency is “inactive”.

**Q.** With `CCOC(=O)c1c(N)n(-c2cccc(C)c2C)c2nc3ccccc3nc12` as the compound, how does the Potency read?
**A.** The Potency was “inactive”.

**Q.** With `COc1ccc(-c2nc(S(=O)(=O)c3ccccc3)c(N3CCCCC3)o2)cc1` as the compound, how does the Potency read?
**A.** The Potency was “inactive”.

**Q.** For `COc1ccc(-c2onc(C)c2C)cc1S(=O)(=O)NCc1cccs1`, which Potency is on record?
**A.** The Potency was “inactive”.

**Q.** With `N#Cc1c(C(F)(F)F)cc(-c2ccc(Cl)cc2)nc1SCC(=O)O` as the compound, how does the Potency read?
**A.** The Potency was “inactive”.

**Q.** With `COc1ccc2c(c1)C=C(C(=O)NCc1cc(Br)ccc1OC)CO2` as the compound, how does the Potency read?
**A.** Its Potency is “inactive”.

**Q.** With `Cc1cc(C(F)(F)F)n2ncc(-c3ccccc3)c2n1` as the compound, how does the Potency read?
**A.** Its Potency is “inactive”.

**Q.** How did the Potency turn out when `Oc1ccc(CN2CCN(c3ncccn3)CC2)cc1` was run?
**A.** Its Potency is 79.4 µM (active).

**Q.** Which Potency does the source give for `CCOc1ccc(CNC(=O)CCc2c(C)nn(-c3ccc(N4CCCCC4)nn3)c2C)cc1` here?
**A.** The Potency was “inactive”.

**Q.** `CCOc1ccccc1CNC(=O)c1ccc2c(c1)nc1n2CCC(C)C1` (centres undefined) was tested. Which Potency did it give?
**A.** Its Potency is “inactive”.

**Q.** With `CCC1=Nc2cc(C(=O)NCCN3CCCC3)ccc2Sc2ccc(C)cc21` as the compound, how does the Potency read?
**A.** The Potency was “inactive”.

**Q.** With `COc1ccc(Cn2ccn(CC(=O)Nc3cc(C)ccc3C)c(=O)c2=O)cc1` as the compound, how does the Potency read?
**A.** Its Potency is “inactive”.

**Q.** Which Potency does the source give for `CCc1ccc(CN(Cc2ccco2)C(=O)c2ccccc2Cl)cc1` here?
**A.** Its Potency is “inactive”.

**Q.** How did the Potency turn out when `CCOc1ccccc1CNC(=O)c1cnc2c(-c3ccc(OCC)c(OCC)c3)c(C)nn2c1C` was run?
**A.** The Potency was “inactive”.

**Q.** `Cc1c(C)c(C)c(S(=O)(=O)NCCc2ccccn2)c(C)c1C` was tested. Which Potency did it give?
**A.** Its Potency is “inactive”.

**Q.** How did the Potency turn out when `COc1ccc(N=C(C)c2sc3ccccc3c2O)cc1` was run?
**A.** The Potency was “inactive”.

**Q.** Which Potency does the source give for `Cc1c(-c2nc(-c3ccc4c(c3)OCO4)no2)nnn1-c1ccc(Br)cc1F` here?
**A.** Its Potency is “inactive”.

**Q.** `O=C(COC(=O)c1cccs1)NCc1cccs1` was tested. Which Potency did it give?
**A.** Its Potency is “inactive”.

**Q.** How did the Potency turn out when `COc1ccc(/C=N\NC(=O)c2sc(N)nc2C)cc1OC` was run?
**A.** Its Potency is “inactive”.

**Q.** With `COc1ccc(NC(=O)CN(C)C(=O)CC2CCCCC2)cc1` as the compound, how does the activity, negative = inhibition read?
**A.** The activity, negative = inhibition was 0.205% [at 102 µM] (inactive).

**Q.** Which Potency does the source give for `CCOC(=O)C1CCCCN1Cc1ccc(OC)c(OC)c1OC` (centres undefined) here?
**A.** The Potency was 12.6 µM (active).

**Q.** How did the activity, negative = inhibition turn out when `CCOc1ccc(/C=N\NC(=O)c2c(C)nc3cc(C)ccn23)cc1` was run?
**A.** The activity, negative = inhibition was 18% [at 0.501 µM] (inactive).

**Q.** Which Potency does the source give for `CN(C)CCNC(=O)c1[nH]nc2c1CCc1ccccc1-2` here?
**A.** The Potency was 44.7 µM (active).

**Q.** With `COc1ccc(S(=O)(=O)N2CCCCC2)cc1NC(=O)c1cc([N+](=O)[O-])ccc1N1CCOCC1` as the compound, how does the Potency read?
**A.** Its Potency is “inactive”.

**Q.** For `O=C(NC(=S)Nc1ccc(Cl)c(C(=O)O)c1)c1cncc(Br)c1`, which Potency is on record?
**A.** The Potency was 44.7 µM (active).

**Q.** How did the activity, negative = inhibition turn out when `O=C1C(Cc2ccc(O)cc2)NC(=S)N1Cc1ccccc1` (centres undefined) was run?
**A.** The activity, negative = inhibition was 4.15% [at 102 µM] (inactive).

**Q.** With `COc1ccc(C(=O)NCC(c2ccc(N(C)C)cc2)N2CCc3ccccc32)c(OC)c1` (centres undefined) as the compound, how does the Potency read?
**A.** Its Potency is “inactive”.

**Q.** Which Potency does the source give for `CCN1CCN(c2ccc(S(=O)(=O)N3CCCCC3)cc2NC(=O)c2cccc(NC(C)=O)c2)CC1` here?
**A.** Its Potency is 50.1 µM (active).

**Q.** How did the Potency turn out when `CCNC(=O)N1CCCC(C(=O)c2ccc(-c3ccccc3)cc2)C1` (centres undefined) was run?
**A.** The Potency was “inactive”.

**Q.** For `S=c1[nH]ccn1-c1ccc(Cl)cc1`, which Potency is on record?
**A.** Its Potency is 3.98 µM (active).

**Q.** `Cc1ccccc1-n1nc(SCC(=O)O)sc1=S` was tested. Which Potency did it give?
**A.** The Potency was 50.1 µM (active).

**Q.** With `Cc1cc(C)cc(NC(c2nnc(-c3cccc(F)c3)o2)c2ccc(F)cc2Cl)c1` (centres undefined) as the compound, how does the Potency read?
**A.** Its Potency is “inactive”.

**Q.** Which Potency does the source give for `CC1CCCC(C)N1C(=O)CSc1nnnn1C1CCCC1` (centres undefined) here?
**A.** The Potency was “inactive”.

**Q.** Which Potency does the source give for `CCCn1c(=N)n(CC(O)COc2ccccc2OC)c2ccccc21` (centres undefined) here?
**A.** The Potency was “inactive”.

**Q.** Which activity, negative = inhibition does the source give for `Cc1ccccc1-c1cc(C(=O)NCc2cccs2)n(CC2CC(c3cccnc3)=NO2)n1` (centres undefined) here?
**A.** Its activity, negative = inhibition is -0.783% [at 0.501 µM] (inactive).

**Q.** With `CC1CCN(c2ccc([N+](=O)[O-])c(SCCO)c2)CC1` as the compound, how does the Potency read?
**A.** The Potency was “inactive”.

**Q.** For `O=C(CN1CCN(c2ccc(Cl)cc2)CC1)N1CCCC1`, which Potency is on record?
**A.** The Potency was “inactive”.

**Q.** `OCC[C@H]1C[C@@H](O)[C@H](O)[C@@]2(OCCc3ccccc32)O1` was tested. Which activity, negative = inhibition did it give?
**A.** Its activity, negative = inhibition is -2.06% [at 2.33 µM] (inactive).

**Q.** Which Potency does the source give for `Cc1sc2ncn(CC(=O)N3CCN(c4ccc(F)cc4)CC3)c(=O)c2c1S(=O)(=O)N1CCN(c2ncccn2)CC1` here?
**A.** The Potency was “inactive”.

**Q.** `O=Cc1c(NCCCN2CCCC2=O)c2ccccc2[nH]c1=O` was tested. Which Potency did it give?
**A.** Its Potency is “inactive”.

**Q.** `O=C(CN1CCN(c2ccc(O)cc2)CC1)NC1CCCc2ccccc21` (centres undefined) was tested. Which Potency did it give?
**A.** Its Potency is 25.1 µM (active).

**Q.** Which Potency does the source give for `O=C(Nc1ccc(F)cc1)N1CCN(c2ccc(F)cc2)CC1` here?
**A.** The Potency was “inactive”.

**Q.** For `Cc1cc(C)cc(NC(=O)COc2coc(CN3CCN(c4ccccc4)CC3)cc2=O)c1`, which Potency is on record?
**A.** Its Potency is “inactive”.

**Q.** Which Potency does the source give for `COc1ccc2c(c1)Cc1sc(NC(=O)c3ccccc3Br)nc1-2` here?
**A.** Its Potency is 25.1 µM (active).
